Compounds without any hit were thinned out: in the full panel of roughly 83,000, 20% have a hit.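 Interpretation: 100, growth as untreated; towards 0, rising growth inhibition; 0, no net growth; 0 to -100, cell death. Compounds scoring below 10 were considered active.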 Activity calls are given as the source filed them.
What was measured:
Assay in all cases: NCI-60 one-dose screen, 48 h (100 = growth as untreated, 0 = no growth, -100 = all killed)
Details in all cases: 10 µM unless noted
[1] = tested on: SR leukemia
[2] = tested on: RPMI-8226 leukemia
[3] = tested on: OVCAR-8 ovarian
[4] = tested on: OVCAR-5 ovarian
[5] = tested on: OVCAR-4 ovarian
[6] = tested on: SK-OV-3 ovarian
[7] = tested on: OVCAR-3 ovarian
[8] = tested on: NCI/ADR-RES ovarian
[9] = tested on: T-47D breast
[10] = tested on: BT-549 breast
[11] = tested on: MDA-MB-435 melanoma
[12] = tested on: SW-620 colon
[13] = tested on: MCF7 breast
[14] = tested on: HCT-116 colon
[15] = tested on: HCC-2998 colon
[16] = tested on: HS 578T breast
[17] = tested on: KM12 colon

Measured: growth

N=C(N)N=Nc1ccc(NN=C(N)N)c2ccccc12
inactive: [1] 109% | [2] 110% | [3] 96.2% | [4] 108% | [5] 106% | [6] 88.1% | [7] 127% | [8] 110% | [9] 86.3% | [10] 81.1% | [11] 115% | [12] 103% | [13] 97.4% | [14] 88.8% | [15] 106%

COCn1c(C(=O)OC)cc2oc(/C=C3/SC(=S)N(N)C3=O)cc21
inactive: [1] 45.7% | [2] 79.2% | [3] 98% | [4] 108% | [5] 97.2% | [6] 89.6% | [7] 81.1% | [16] 55.8% | [8] 112% | [9] 94.4% | [10] 80.8% | [11] 94.9% | [12] 97.6% | [13] 97% | [14] 93.8% | [15] 102% | [17] 92.3%

CCCCCCCCC1OC1CCCCCCCC(=O)O (configuration not stated)
inactive: [1] 101% | [2] 98.4% | [3] 101% | [4] 108% | [5] 115% | [6] 95.3% | [16] 98.6% | [8] 104% | [9] 99% | [10] 128% | [11] 107% | [12] 108% | [13] 101% | [14] 101% | [15] 107% | [17] 104%

COc1ccc(CNCCCN2C(=O)c3ccc4c5c(ccc(c35)C2=O)C(=O)N(CCCNCc2ccc(OC)c(OC)c2OC)C4=O)c(OC)c1OC
active: [1] -55.4% | [2] -42.3% | [3] -51.1% | [4] -55.4% | [5] -97.3% | [6] -77.4% | [7] -91.8% | [16] -38.2% | [8] -36.5% | [9] -40.1% | [10] -90.5% | [11] -87.5% | [12] -94.6% | [13] -85% | [14] -71.2% | [15] -92.8%

CCC(C)(C)c1ccc(OCCCCCCN2CCN(c3ccc(C)c(Cl)c3)CC2)cc1
inactive: [1] 71.8% | [2] 59.7% | [3] 98.7% | [4] 97.6% | [5] 74.5% | [6] 98% | [7] 58.3% | [8] 85% | [10] 79.5% | [11] 97.3% | [13] 88.4% | [14] 62.3% | [15] 83.5% | [17] 79.3%

CCn1cnc(C[C@H](NC(=O)[C@@H](NC(=O)Nc2cc(C(F)(F)F)cc(C(F)(F)F)c2)C(C)(C)C)C(=O)OC)c1
active: [1] -38.1% [100 µM] | [2] -58.6% [100 µM] | [3] -79.5% [100 µM] | [4] -92.8% [100 µM] | [5] -82.7% [100 µM] | [6] -100% [100 µM] | [7] -96.5% [100 µM] | [16] -2.17% [100 µM] | [8] 7.32% [100 µM] | [10] -86.2% [100 µM] | [11] -90.7% [100 µM] | [12] -60% [100 µM] | [13] -62% [100 µM] | [14] -81% [100 µM] | [15] -89.3% [100 µM]

Nc1nc2c(c3cnccc13)C(c1cccc(Br)c1)Cc1cnccc1-2 (configuration not stated)
inactive: [1] 17.8% | [3] 28.8% | [4] 43.9% | [5] 37.5% | [6] 30.8% | [16] 42.3% | [9] 43.9% | [12] 25.9% | [13] 11.5% | [15] 34.8% | [17] 13.2%
active: [2] -2.76% | [7] 1.08% | [8] -4.12% | [10] -15.6% | [11] -37.2% | [14] 3.93%

CCN(CC)CCCNc1c2ccc(Cl)cc2nc2ccc(OC)cc12
active: [1] -30.3% | [2] -21.5% | [3] 4.01% | [4] 3.61% | [5] -35.2% | [6] 3.94% | [7] -11.5% | [8] 0.48% | [10] -20.4% | [11] -90.5% | [12] 3.44% | [13] -16.4% | [14] -4.77% | [15] -68.1% | [17] 0.483%
inactive: [16] 34.1%

CCCCCCCCCCN1CC2CCCCC2C1 (configuration not stated)
inactive: [1] 12.9% | [2] 51.6% | [3] 94% | [4] 66.2% | [5] 49.1% | [6] 83.8% | [7] 77.9% | [16] 84.4% | [8] 83.8% | [10] 69% | [11] 91.3% | [12] 74.2% | [13] 65% | [14] 53.6% | [15] 82.9% | [17] 65.3%

O=C(Nn1cnc2ccccc21)N1CCCC1
inactive: [1] 76.5% | [2] 150% | [3] 106% | [4] 95.7% | [5] 118% | [6] 104% | [7] 104% | [16] 104% | [8] 119% | [9] 106% | [10] 96.5% | [11] 104% | [12] 109% | [13] 108% | [14] 85.1% | [15] 83.7% | [17] 116%

Cc1nc2c(nnn2-c2ccccc2)c2nc(-c3ccccc3)oc(=O)c12
inactive: [1] 105% | [2] 113% | [3] 111% | [4] 105% | [5] 115% | [6] 115% | [7] 117% | [16] 107% | [8] 112% | [10] 105% | [11] 111% | [12] 109% | [13] 92.3% | [14] 101% | [15] 116% | [17] 118%

O=C(C(=O)N1CCOCC1)c1ccc(O[C@H]2O[C@H](CO)[C@@H](O)[C@H](O)[C@@H]2O)cc1
inactive: [1] 94.6% | [2] 96.8% | [3] 109% | [4] 98.6% | [5] 105% | [6] 106% | [7] 121% | [8] 105% | [9] 107% | [10] 99.3% | [11] 108% | [12] 107% | [13] 100% | [14] 96.6% | [15] 79% | [17] 110%

C#CCCCCCCC[C@@H]1OC(=O)[C@H]([C@@H](C)CC)NC(=O)[C@H]([C@@H](C)CC)NC(=O)CC(=O)[C@@H]1C
inactive: [1] 82.2% | [2] 89.4% | [3] 101% | [4] 90.6% | [5] 97.6% | [6] 103% | [7] 101% | [16] 90.1% | [8] 94.9% | [10] 108% | [12] 98.2% | [13] 95.4% | [15] 106% | [17] 100%

CC1CCCCC[N+]12CCCC2 (configuration not stated)
inactive: [1] 91.7% | [2] 100% | [3] 101% | [4] 106% | [5] 113% | [6] 98.1% | [7] 116% | [16] 112% | [8] 111% | [9] 107% | [10] 107% | [11] 100% | [12] 107% | [13] 97.2% | [14] 109% | [15] 117% | [17] 106%

CCOc1nc(-c2ccccc2)cc2c(O)c(C(=O)N/N=C/c3ccccc3O)[nH]c(=O)c12
active: [8] 5.38%
inactive: [1] 28.2% | [2] 99.3% | [3] 65.4% | [4] 89.7% | [5] 93% | [6] 102% | [7] 76.7% | [16] 66.1% | [9] 94% | [10] 97.8% | [11] 113% | [12] 74.9% | [13] 72.8% | [14] 88.3% | [17] 80.6%

COc1ccc(CN2C(=O)/C(=C\C(=O)c3ccc(OCCN4CCCCC4)cc3)c3ccccc32)cc1
inactive: [3] 80.8% | [4] 76.3% | [5] 45.4% | [6] 107% | [16] 81.3% | [8] 83.3% | [9] 15.5% | [10] 81.5% | [11] 95% | [13] 20.3% | [15] 94.9%
active: [1] -22.2% | [2] -11.6% | [12] -39.9% | [14] 4.2%

CCN(CC)CCCC(C)Nc1c(C)cnc2cc(Cl)c(C)cc12 (configuration not stated)
inactive: [1] 16.5% | [2] 43.6% | [3] 96% | [4] 98.1% | [5] 85.4% | [6] 98.5% | [7] 92.9% | [16] 96.3% | [8] 93.2% | [10] 69.2% | [11] 89.9% | [12] 85.9% | [13] 85.6% | [15] 74.5% | [17] 81.9%

COc1ccc(/C(=C(\c2ccccc2)[N+](=O)[O-])c2ccc(OCCN3CCCC3)cc2)cc1
inactive: [1] 21.8% | [2] 37% | [3] 92.6% | [4] 75.3% | [5] 81.8% | [6] 99% | [7] 100% | [8] 84.3% | [9] 51.5% | [10] 74.2% | [11] 48.2% | [13] 37.4% | [15] 80.8% | [17] 54.1%

Source: PubChem BioAssay (NCI)
